From PubChem BioAssay (EPA / NIEHS)
Results filed as inconclusive are left out. Active and inactive are the calls of the source. Rule for the calls: active = hit-call score of the fitted dose curve at least 0.9, where 1 is the maximum; inconclusive = response in the unintended direction; inactive = score below 0.9.

Experiment: CCTE_Shafer_MEA_acute_AB: CCTE's Alamar Blue Assay for Cytotoxicity in the Neural Acute Assay, Shafer Lab (AID 2284069);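 note: active compounds lower the viability signal compared with DMSO wells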
Experimental: CCTE_Shafer_MEA_acute assay is conducted using Axion Biosystems 48 well microelectrode array (MEA) plates and Maestro recording system. Each well of the MEA plate contains a grid of 16 microelectrodes embedded in the culture surface. Electrically active cells, such as neurons, can be cultured over the electrodes, and electrical activity in these cells can be recorded extracellularly. The spontaneous firing of neurons is captured from each electrode on a microsecond timescale providing both temporally and spatially precise data. […] The CCTE_Shafer_MEA_acute assay uses primary cultures of rat cortical neurons. As these cultures mature over time, neural networks develop functional activity and form cohesive networks in which electrical activity can be highly coordinated. Baseline 40-minute recordings are made on days post-plating 13 or 15, followed by a secondary 40-minute recording after chemical exposure.CCTE_Shafer_MEA_acute_AB is a component of the CCTE_Shafer_MEA_acute assay. It measures the resazurin reduction using fluorescence.Data from the assay component CCTE_Shafer_MEA_acute_AB was analyzed into 1 assay endpoint. This assay endpoint, CCTE_Shafer_MEA_acute_AB, was analyzed in the positive analysis fitting direction relative to DMSO as the negative control and baseline of activity. Using a type of viability reporter, loss-of-signal activity can be used to understand cell viability.
Metabolic activity was determined using the CellTiter Blue (CTB) assay (Promega Cat. #8081), following the manufacturer's instructions with the following modifications. Following the removal of the 50 uL sample for the LDH assay, 450 uL of media was removed from each well and replaced with 200 uL of fresh media containing a 1:6 dilution of CTB reagent for the determination of metabolic activity. Fluorescence was measured in a Fluorostar Optima fluorimeter using an excitation wavelength of 544 nm and an emission wavelength of 590 nm.

| SMILES | AC50 | outcome |
| --- | --- | --- |
| CC(=O)[O][Hg][c]1ccccc1 | 20 µM (active) | – |
| CCOP(=S)(OCC)SCSP(=S)(OCC)OCC | – | inactive |
| ClC1(Cl)C2(Cl)C3(Cl)C4(Cl)C(Cl)(Cl)C5(Cl)C3(Cl)C1(Cl)C5(Cl)C24Cl (configuration not stated) | – | inactive |
| COC(=O)Cc1ccccc1 | – | inactive |
| O=C(Nc1ccc2[nH]ccc2c1)c1cc2cc(F)ccc2n1Cc1cccc(F)c1 | – | inactive |
| CC(C)(OO)c1ccccc1 | – | inactive |
| CC(C)(c1ccccc1)c1ccc(O)c(C(C)(C)c2ccccc2)c1 | – | inactive |
| O=C1C2(Cl)C3(Cl)C4(Cl)C(Cl)(Cl)C5(Cl)C3(Cl)C1(Cl)C5(Cl)C24Cl (configuration not stated) | – | inactive |
| O=C(O)C(F)(F)C(F)(F)C(F)(F)C(F)(F)C(F)(F)C(F)(F)C(F)(F)C(F)(F)C(F)(F)C(F)(F)F | – | inactive |
| CCCCCCCCc1ccc(O)cc1 | – | inactive |
| CCC(=O)C(CC(C)N(C)C)(c1ccccc1)c1ccccc1 (configuration not stated) | – | inactive |
| C=C(C)C(=O)[O][Sn]([CH2]CCC)([CH2]CCC)[CH2]CCC | 4.69 µM (active) | – |
| CC(C)(C)CC(C)(C)c1ccc(O)cc1 | – | inactive |
| CCN1CCC2(CC1)COc1cc3c(cc12)N(C(=O)c1ccc(-c2ccc(-c4nnc(C)o4)cc2C)cc1)CC3 | 17.2 µM (active) | – |
| CCC(C)(C)c1ccc(O)c(C(C)(C)CC)c1 | 35.4 µM (active) | – |
| C[C@]12CCC(=O)C[C@@H]1CC[C@@H]1[C@@H]2CC[C@]2(C)[C@@H](O)CC[C@@H]12 | – | inactive |
| CC(C)(C)c1cc(O)ccc1O | – | inactive |
